Among the data in PubChem BioAssay (NCI) are growth inhibition values, retold here.

About 79,000 compounds went through this panel and 15% of them were active in at least one assay; those are over-represented in the sample as a whole. Calls of active or inactive are those of the source. Cut-off read from the data, not from the text of the source: active = growth inhibition above about 70%; inactive = the rest.

A short description of one test: NCI Yeast Anticancer Drug Screen. Data for the rad50EPP+ strain (AID 151).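 Note: 0% = growth of vehicle-treated control cultures.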 The note with it: S. cerevisiae rad50 mutant strain, at 3.7 µM, hits give high values. The method, boiled down:
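Genetically defined yeast (rad50EPP+, DNA damage repair alteration) is grown with compound, and inhibition of growth is expressed relative to vehicle-treated controls.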
`CN(C)CC(CN(C)C)C(=O)/C=C/c1ccc(Cl)cc1Cl`: the growth inhibition is -2% (inactive).
Turning to `c1ccc2c(c1)ccn2CCc1c[nH]c2ccccc12`, the growth inhibition is -5% (inactive).
`Cc1ccccc1NC(=O)c1c(C)oc2c1C(=O)c1ccccc1C2=O`: the growth inhibition is -17% (inactive).
Take `CC(C)OC(=O)NNc1c(Cl)cc(Cl)cc1Cl`: the growth inhibition was 31% (inactive).
`COc1ccc2nc3cccc([N+](=O)[O-])c3c(NCCNCCO)c2c1`: the growth inhibition is 18% (inactive).
`COc1ccc2c(c1)CCCC(Br)C2=O` (configuration not stated): the growth inhibition was 28% (inactive).
In the case of `CCC(OC(C)=O)C1CC(C(C)C)CCC1C` (configuration not stated), the growth inhibition was 0% (inactive).
The same measure, in the same setting: the figure for `O=S(=O)(c1cccc(C(F)(F)F)c1)N1c2ccccc2-n2cccc2C1c1cccnc1` (configuration not stated) is -45% (inactive).
With `c1ccc(-c2cc(C3CO3)c3ccccc3n2)cc1` (configuration not stated), the growth inhibition was 6% (inactive).
Regarding `COc1ccc(/C=C2\SC(=S)N(/C=C3\C(=O)N(c4ccccc4)N=C3C)C2=O)cc1OC`, the growth inhibition is 6% (inactive).
With `CC1=CC(=C(c2ccc(N)c(C)c2)c2ccc(N)c(C)c2)C=CC1=N`, the growth inhibition is 17% (inactive).
Same read-out and setting: as for `CC1C(c2ccccc2)SC(=N)N1C` (configuration not stated), the figure is -2% (inactive); as for `CC(/C=C/c1ccc([N+](=O)[O-])o1)=N/N1CC(CN2CCOCC2)OC1=O` (configuration not stated), 4% (inactive); as for `C=CC(C)(C)N1C(=O)C(C(C)=O)=C(O)C1Cc1c[nH]c2ccccc12` (configuration not stated), 1% (inactive).
The same measure, in the same setting: as for `O=C1c2cccc3cccc(c23)C(=O)N1CCNCCN1C(=O)c2cccc3cccc(c23)C1=O`, the figure is 0% (inactive); as for `Cc1ccc([N+](=O)[O-])c2c(NCCC[N+](C)(C)[O-])c3ccccc3nc12`, -10% (inactive).
On the same count and under the same terms, as for `COC(=O)C(Cc1c[nH]c2ccccc12)N1CN(C)c2ccccc2C1=O` (configuration not stated), the figure is 0% (inactive); as for `O=C(/N=N/C(=O)Oc1ccccc1)Oc1ccccc1`, -110% (inactive); as for `COc1cc([C@@H]2c3cc4c(cc3[C@@H](NC(=O)NO)[C@H]3COC(=O)[C@H]23)OCO4)cc(OC)c1O`, 0% (inactive).
With `CC1(C)CC(=O)C(/C=N/c2nc(-c3ccc(Br)cc3)cs2)=C(O)C1`, the growth inhibition was 17% (inactive).
Still for that read-out and setting: the figure for `CCOC(=O)/C(=C/c1cccc(Cl)c1)N(CC)CC` is 29% (inactive); for `CC(C)OC(=O)NNc1cccc(Cl)c1` it is 33% (inactive); for `CCC(=O)C1=C(O)c2cc(OC)ccc2CC1C(=O)OC` (configuration not stated) it is 6% (inactive).
Turning to `O=S(=O)(NC1CCCC(c2ccccc2)C1)c1ccccc1` (configuration not stated), the growth inhibition was 1% (inactive).
Same read-out and setting: the figure for `COc1ccc2nc3cccc([N+](=O)[O-])c3c(NCCCCCC(=O)O)c2c1` is 81% (active).
Consider `CCO/C=C1\SC(=S)N(c2ccc(OCC)cc2)C1=O`, for which the growth inhibition is -21% (inactive).
Take `COc1cc(OC)c(CSCC(NC(=O)OCC2c3ccccc3-c3ccccc32)C(=O)O)c(OC)c1` (configuration not stated): the growth inhibition was -2% (inactive).
As for `COC(=O)c1ccccc1N=NNc1cccc(SC)c1`, the growth inhibition is 21% (inactive).
As to `CC1=NN(C(=O)c2ccccc2O)C(=O)/C1=C/c1ccco1`, the growth inhibition is 45% (inactive).
On the same count and under the same terms, as for `COc1ccccc1NC(=O)c1ccc(Cl)cc1`, the figure is 9% (inactive); as for `CC(C)=CCC/C(C)=C/CN1C(=O)C=CC1=O`, 86% (active); as for `O=C1CSC(c2ccccc2)N1c1ccc(-c2ccc(-n3c(-c4ccccc4)nc4ccccc4c3=O)cc2)cc1` (configuration not stated), 9% (inactive).
`N#CC1OB(O)c2ccccc21` (configuration not stated): the growth inhibition was 4% (inactive).
In the case of `O=C(NCCNCCNC(=O)c1cc(-c2ccccc2)nc2ccccc12)c1cc(-c2ccccc2)nc2ccccc12`, the growth inhibition is 2% (inactive).
For `Brc1ccc(B2Nc3ccccc3N2)cc1`, the growth inhibition was 19% (inactive).
On to `CCOP(=O)(OCC)/C(C#N)=C/c1cccc(Oc2ccccc2)c1`, for which the growth inhibition is -7% (inactive).

Staying with this test, now noted: S. cerevisiae rad50 mutant strain, at 11.0 µM, hits give high values.
Turning to `CN(C)CC(CN(C)C)C(=O)/C=C/c1ccc(Cl)cc1Cl`, the growth inhibition was 6% (inactive).
Same read-out and setting: the figure for `c1ccc2c(c1)ccn2CCc1c[nH]c2ccccc12` is 23% (inactive); for `Cc1ccccc1NC(=O)c1c(C)oc2c1C(=O)c1ccccc1C2=O` it is 7% (inactive); for `CC(C)OC(=O)NNc1c(Cl)cc(Cl)cc1Cl` it is 49% (inactive).
In the case of `COc1ccc2nc3cccc([N+](=O)[O-])c3c(NCCNCCO)c2c1`, the growth inhibition was 61% (inactive).
For `COc1ccc2c(c1)CCCC(Br)C2=O` (configuration not stated), the growth inhibition is 30% (inactive).
With `CCC(OC(C)=O)C1CC(C(C)C)CCC1C` (configuration not stated), the growth inhibition was 15% (inactive).
Take `O=S(=O)(c1cccc(C(F)(F)F)c1)N1c2ccccc2-n2cccc2C1c1cccnc1` (configuration not stated): the growth inhibition is -54% (inactive).
`c1ccc(-c2cc(C3CO3)c3ccccc3n2)cc1` (configuration not stated): the growth inhibition is 24% (inactive).
Turning to `COc1ccc(/C=C2\SC(=S)N(/C=C3\C(=O)N(c4ccccc4)N=C3C)C2=O)cc1OC`, the growth inhibition is 24% (inactive).
Regarding `CC1=CC(=C(c2ccc(N)c(C)c2)c2ccc(N)c(C)c2)C=CC1=N`, the growth inhibition is 23% (inactive).
In the case of `CC1C(c2ccccc2)SC(=N)N1C` (configuration not stated), the growth inhibition is -2% (inactive).
`CC(/C=C/c1ccc([N+](=O)[O-])o1)=N/N1CC(CN2CCOCC2)OC1=O` (configuration not stated): the growth inhibition is 34% (inactive).
Regarding `C=CC(C)(C)N1C(=O)C(C(C)=O)=C(O)C1Cc1c[nH]c2ccccc12` (configuration not stated), the growth inhibition was -4% (inactive).
As for `O=C1c2cccc3cccc(c23)C(=O)N1CCNCCN1C(=O)c2cccc3cccc(c23)C1=O`, the growth inhibition was 0% (inactive).
In the case of `Cc1ccc([N+](=O)[O-])c2c(NCCC[N+](C)(C)[O-])c3ccccc3nc12`, the growth inhibition was -6% (inactive).
Consider `COC(=O)C(Cc1c[nH]c2ccccc12)N1CN(C)c2ccccc2C1=O` (configuration not stated), for which the growth inhibition was -3% (inactive).
Take `O=C(/N=N/C(=O)Oc1ccccc1)Oc1ccccc1`: the growth inhibition is -106% (inactive).
On the same count and under the same terms, as for `COc1cc([C@@H]2c3cc4c(cc3[C@@H](NC(=O)NO)[C@H]3COC(=O)[C@H]23)OCO4)cc(OC)c1O`, the figure is 2% (inactive); as for `CC1(C)CC(=O)C(/C=N/c2nc(-c3ccc(Br)cc3)cs2)=C(O)C1`, 51% (inactive).
Take `CCOC(=O)/C(=C/c1cccc(Cl)c1)N(CC)CC`: the growth inhibition is 34% (inactive).
Consider `CC(C)OC(=O)NNc1cccc(Cl)c1`, for which the growth inhibition was 93% (active).
On to `CCC(=O)C1=C(O)c2cc(OC)ccc2CC1C(=O)OC` (configuration not stated), for which the growth inhibition is 43% (inactive).
On the same count and under the same terms, as for `O=S(=O)(NC1CCCC(c2ccccc2)C1)c1ccccc1` (configuration not stated), the figure is -1% (inactive); as for `COc1ccc2nc3cccc([N+](=O)[O-])c3c(NCCCCCC(=O)O)c2c1`, 95% (active).
As to `CCO/C=C1\SC(=S)N(c2ccc(OCC)cc2)C1=O`, the growth inhibition is -6% (inactive).
As to `COc1cc(OC)c(CSCC(NC(=O)OCC2c3ccccc3-c3ccccc32)C(=O)O)c(OC)c1` (configuration not stated), the growth inhibition is -1% (inactive).
With `COC(=O)c1ccccc1N=NNc1cccc(SC)c1`, the growth inhibition was 39% (inactive).
Regarding `CC1=NN(C(=O)c2ccccc2O)C(=O)/C1=C/c1ccco1`, the growth inhibition was 49% (inactive).
On the same count and under the same terms, the figure for `COc1ccccc1NC(=O)c1ccc(Cl)cc1` is 22% (inactive); for `CC(C)=CCC/C(C)=C/CN1C(=O)C=CC1=O` it is 99% (active); for `O=C1CSC(c2ccccc2)N1c1ccc(-c2ccc(-n3c(-c4ccccc4)nc4ccccc4c3=O)cc2)cc1` (configuration not stated) it is 15% (inactive).
Still for that read-out and setting: as for `N#CC1OB(O)c2ccccc21` (configuration not stated), the figure is 4% (inactive).
With `O=C(NCCNCCNC(=O)c1cc(-c2ccccc2)nc2ccccc12)c1cc(-c2ccccc2)nc2ccccc12`, the growth inhibition is 3% (inactive).
Same read-out and setting: as for `Brc1ccc(B2Nc3ccccc3N2)cc1`, the figure is 29% (inactive); as for `CCOP(=O)(OCC)/C(C#N)=C/c1cccc(Oc2ccccc2)c1`, 7% (inactive).
